# Experimental data published in the supplement of paper PMC3334620.
# In all, about 33,000 sequences were measured (“E-score (-0.5 to 0.5)”: median about -0.043, highest 2% from about 0.37 on). The sample holds the highest values, similar sequences and a random draw of the others, so the mix is not that of the screen.
# Biological target: T1, Upc2 (UniProt Q12151)
# T1 sequence: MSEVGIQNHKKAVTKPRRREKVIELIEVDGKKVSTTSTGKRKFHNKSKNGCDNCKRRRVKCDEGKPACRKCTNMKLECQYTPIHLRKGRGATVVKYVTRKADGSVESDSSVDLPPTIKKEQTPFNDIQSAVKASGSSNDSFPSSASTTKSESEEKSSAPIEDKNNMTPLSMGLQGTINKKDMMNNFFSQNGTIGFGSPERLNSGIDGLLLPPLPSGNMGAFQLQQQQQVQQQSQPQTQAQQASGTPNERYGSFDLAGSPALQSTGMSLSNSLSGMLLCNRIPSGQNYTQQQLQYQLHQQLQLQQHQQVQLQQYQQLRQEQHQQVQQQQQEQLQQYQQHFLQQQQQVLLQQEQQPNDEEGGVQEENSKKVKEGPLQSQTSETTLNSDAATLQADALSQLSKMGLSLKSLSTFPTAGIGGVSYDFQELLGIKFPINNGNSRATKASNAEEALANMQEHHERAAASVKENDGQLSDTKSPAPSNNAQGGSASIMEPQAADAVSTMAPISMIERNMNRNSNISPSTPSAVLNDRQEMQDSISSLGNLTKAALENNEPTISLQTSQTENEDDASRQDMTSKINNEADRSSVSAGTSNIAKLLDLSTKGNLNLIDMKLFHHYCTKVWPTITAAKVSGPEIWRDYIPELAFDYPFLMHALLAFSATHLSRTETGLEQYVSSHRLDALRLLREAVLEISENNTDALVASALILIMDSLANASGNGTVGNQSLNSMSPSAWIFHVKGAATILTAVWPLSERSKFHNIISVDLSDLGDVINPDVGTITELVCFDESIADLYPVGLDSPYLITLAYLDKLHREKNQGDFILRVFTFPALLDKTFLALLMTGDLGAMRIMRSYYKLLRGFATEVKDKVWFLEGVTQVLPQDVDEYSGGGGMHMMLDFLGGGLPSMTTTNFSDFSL
# Assay: PBM E-score (8-mer binding enrichment) (E-score (-0.5 to 0.5)); higher = stronger / more preferred TF binding
# Details: protein concentration: 200 nM; construct: GST-full length
# Procedure: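 Universal 'all 10-mer' protein binding microarrays (Agilent AMADID 015681) probed with GST-tagged S. cerevisiae TFs (full-length or DBD) made by in vitro transcription/translation (PURExpress), about 100-200 nM. Bound TF was detected with fluorescent anti-GST. Each ungapped 8-mer (which stands for itself and its reverse complement) is scored by the PBM enrichment score (E-score), a modified Wilcoxon-Mann-Whitney statistic from -0.5 to +0.5, computed with the Universal PBM Analysis Suite. Scale: above 0.35 generally sequence-specific binding.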
row,Sequence,PBM E-score
1,AAACGGCT,0.296
2,CTGTTTAA,0.0306
3,ACGAAACC,0.267
4,AAGGTTCA,-0.145
5,CTCGTAAA,0.482
6,CTGTATAC,0.281
7,TAATCGTA,0.42
8,ATCATCTG,-0.129
9,CGATTCGA,0.0594
10,ACGTACGG,0.354
11,TAATGCTA,-0.11
12,ACCGTACG,0.383
13,CGTAAGAG,0.316
14,CACGACGA,0.126
15,AGACGACA,0.104
16,GGAACGCA,0.174
17,CAGTGCAC,-0.136
18,ACGAAAGG,0.32
19,GACTCGTA,0.436
20,ATCCTTAC,-0.0381
21,AATCGTCT,0.0582
22,CTCCACCC,-0.189

row,Sequence,PBM E-score
1,ATAGTCTG,-0.124
2,CGTTCAAC,0.382
3,AGTACAGA,-0.0613
4,AGCGTGGA,-0.0828
5,AGGCCGTA,0.355
6,AGTATGAC,0.0571
7,CGCATACA,0.114
8,AAAAACGG,0.117
9,AGGTCGTG,0.0575
10,AGCTTATA,0.0662
11,GCCGTAGC,0.0955
12,CGCATAGA,0.158
13,ATAAACGC,0.344
14,AACGACCT,0.386
15,GCTAACAC,-0.0792
16,GGCCGTAC,0.389
17,GGATGGAA,-0.0401
18,CTGGTCAA,-0.17
19,AAGCCCAC,-0.0729
20,GTTCGTTA,0.403
21,CAGGTACG,0.396
22,CAGTACGC,0.037

row,Sequence,PBM E-score
1,AAACGATA,0.459
2,GTGCTCGA,0.0349
3,CGTACGCC,0.312
4,ACACACTC,-0.042
5,AACGCTGA,0.0761
6,CGCCGTTC,0.339
7,CTCGTTTC,0.452
8,GCAGTGGA,-0.123
9,ACCTATCA,-0.11
10,ACACGGAG,-0.0181
11,GATATGGA,0.047
12,CCGGAACC,-0.113
13,AGTAAAAA,-0.0254
14,ACGCATAA,0.172
15,CCAGTACA,-0.157
16,CAAACGCA,0.258
17,ACGATACG,0.391
18,GCCCCAGA,-0.09
19,CAGAATTA,-0.0215
20,GCGACGGA,0.0438
21,ACCGATAT,0.0732
22,GCATCGTA,0.429

row,Sequence,PBM E-score
1,ATACGAGG,0.487
2,CATACGAC,0.466
3,CCCTAGCA,-0.26
4,ATCTAGCA,-0.206
5,GAAATTCC,-0.186
6,CATCAGTC,-0.123
7,CCGGAACG,0.376
8,AGACGACT,0.0557
9,GTTTCACA,0.00208
10,CGCCAGCA,-0.169
11,AACGTCGT,0.38
12,ACTTCGTA,0.429
13,GATCTCTA,-0.0508
14,CCACCGAA,-0.00574
15,CCTTCCAA,-0.216
16,AGTATAGC,0.128
17,AGTTCGTG,0.158
18,TGTCGGAA,0.0576
19,CCAAGCTA,-0.182
20,CTTTACGA,0.471
21,GAGTCAAA,-0.229
22,CGCAGTCA,-0.228
